Source: PubChem BioAssay (several laboratories)
FXIa mix inh: blocks human factor XIa in pooled compound mixtures | AID 680 | 0.19% of 62,000 active | purified FXIa, fluorogenic substrate | inhibition, % at 5 µM;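 also: each value is inhibition by a whole ten-compound pool holding the compound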
mHtt clearance: compounds clearing mutant huntingtin protein; HeLa Exon1htt(103Q)mCFP, aggregate imaging; zero = plate's median compound well; inhibition, % at 1.5 µM; 0.42% of 47,000 active; AID 853;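 active = inhibition of aggregate fluorescence above about 70%, also judged a hit by eye on the cell image, limit read from the data, passing the limit was not always enough; inconclusive = no rule stated for this call; inactive = not judged a hit on image review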;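 also: cells exposed to compound for three days before fixation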
WNV protease inh: WNV NS2B-NS3 proteinase inhibition | WNV NS2B-NS3 protease, fluorogenic substrate Ex360/Em465; hits give low values | z-score (no concentration beside the values) | 0.18% of 65,000 active; in the data active = z-score below about -3
C1s block: human complement C1s inhibition; 0.16% of 62,000 active; purified C1s, fluorogenic AMC substrate, pooled mixtures; P09871; mean inhibition % of two 10-compound mixtures (hits give high values), % at 5 µM (by protocol);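 active = inhibition above 20% in each of the two 10-compound mixture wells holding the compound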
Cathepsin G inh: inhibitors of human cathepsin G. P08311. purified enzyme, AMC-tetrapeptide fluorescence, pooled mixtures. inhibition, % at 5 µM (by protocol). 0.2% of 62,000 active;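 active = inhibition above 20% in each of the two mixture wells holding the compound; inactive = inhibition of 20% or less in either well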
FXIIa mix inh: blocks human factor XIIa in pooled compound mixtures; P00748; purified FXIIa, fluorogenic substrate; inhibition, % at 5 µM; 0.2% of 62,000 active; AID 684
Target sequence (P00748 20-372 limits assumed): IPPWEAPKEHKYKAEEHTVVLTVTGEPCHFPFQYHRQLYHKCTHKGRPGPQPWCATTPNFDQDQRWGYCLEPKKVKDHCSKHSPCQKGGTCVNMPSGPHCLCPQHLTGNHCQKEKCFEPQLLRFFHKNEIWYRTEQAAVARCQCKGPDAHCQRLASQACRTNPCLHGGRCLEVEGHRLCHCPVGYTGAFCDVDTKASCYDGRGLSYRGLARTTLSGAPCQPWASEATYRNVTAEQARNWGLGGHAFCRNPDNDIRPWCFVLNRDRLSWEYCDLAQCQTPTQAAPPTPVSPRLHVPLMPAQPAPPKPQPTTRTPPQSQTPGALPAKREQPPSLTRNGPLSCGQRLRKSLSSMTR
Target sequence (P00748 373-615 limits assumed): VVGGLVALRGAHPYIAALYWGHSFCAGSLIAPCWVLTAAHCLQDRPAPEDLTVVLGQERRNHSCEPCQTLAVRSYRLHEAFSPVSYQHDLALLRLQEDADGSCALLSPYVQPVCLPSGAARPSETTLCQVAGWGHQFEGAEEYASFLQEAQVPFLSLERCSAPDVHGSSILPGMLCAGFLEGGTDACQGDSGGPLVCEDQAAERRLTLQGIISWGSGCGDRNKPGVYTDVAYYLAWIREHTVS
Each line names hits and unclear results; the compound was inactive in the other large screens. Compounds with a hit are over-represented: about 0.75% of the library has one in this group of screens. Rule as the data show it, unless noted: active = inhibition above about 20% (passing the limit was not always enough); inactive = the rest.

O=C(COC(=O)CCCN1C(=O)c2ccccc2C1=O)Nc1ncc(Cl)cc1Cl	mHtt clearance 72
Cc1c(NC(=O)C2Cc3ccccc3CN2C(=O)c2ccco2)c(=O)n(-c2ccccc2)n1C (configuration not stated)	C1s block 21 (no result: mHtt clearance)
CCC(=O)Nc1nc(C)cc(SCC(=O)OC)n1	FXIa mix inh 21 (no result: mHtt clearance)
CCS(=O)(=O)N1Cc2ccccc2CC1C(=O)N1CCN(c2cccc(C)c2C)CC1 (configuration not stated)	WNV protease inh -3.1
COc1ccc2c(c1)CCc1c(C(=O)NC3CCCCC3)noc1-2	Cathepsin G inh 74 (no result: mHtt clearance)
O=C(Nc1nnc(/N=C/c2ccco2)s1)c1ccc(F)cc1	mHtt clearance 71
CCN1C(=O)c2cccc3cccc1c23	none
COc1ccc2c(c1)CCc1c(C(=O)NCCN3CCOCC3)noc1-2	Cathepsin G inh 58 (no result: mHtt clearance)
C=CCOc1cccc(C2/C(=C(/O)c3ccccc3)C(=O)C(=O)N2CCCN2CCOCC2)c1 (configuration not stated)	none (no result: mHtt clearance)
COCCCN=C(c1ccco1)n1c(=S)nc(-c2ccco2)n(CCCOC)c1=S	none (no result: mHtt clearance)
CCOC(=O)N1CCC(NC(=O)C2CCCN(Cc3nc(-c4cccc(Cl)c4)oc3C)C2)CC1 (configuration not stated)	FXIa mix inh 21 (no result: mHtt clearance)
C=CCN=C(C)C1=C(O)CCC1=O	mHtt clearance 77
O=C(c1ccco1)N1C(=O)c2cccc3cccc1c23	C1s block 25
CCS(=O)(=O)N1CCC(C(=O)NCc2ccc(F)cc2)CC1	none
O=C(Oc1ccc(N2C(=O)CCC2=O)cc1)c1ccco1	none
O=C1N=C(N2CCOCC2)S/C1=C1\C(=O)N(Cc2ccccc2)c2ccc(Br)cc21	none (no result: mHtt clearance)
Cc1nnc(SCC(=O)NC(C)(C)C)n1CCc1ccccc1	none (no result: mHtt clearance)
O=C(CCSc1nnc(-c2ccco2)o1)Nc1ccc(Cl)cc1	none (no result: mHtt clearance)
OCCSc1c(F)c(SCCO)c(SCCO)c(F)c1SCCO	none
CCCNC(=O)NC1C(NC(=O)NCCC)N(C)C(=O)N1C (configuration not stated)	none
COc1ccc(F)cc1S(=O)(=O)N1CC(C)CC(C)C1 (configuration not stated)	none (no result: FXIa mix inh, WNV protease inh, C1s block, Cathepsin G inh, FXIIa mix inh)
CCCCCC1CC(CC#CCN2CCOCC2)C(=O)O1 (configuration not stated)	none (no result: mHtt clearance)
Cc1ccc(C)n1-c1ccc(N2CCOCC2)cc1	mHtt clearance 97
NC(=O)c1ccccc1NC(=O)CN1CCOCC1	FXIa mix inh 20
COc1ccc(NS(=O)(=O)c2ccc(SC)cc2)cc1	mHtt clearance 86
O=C(Nc1ccc(Cl)cc1)NC1CCCC1Cc1ccco1 (configuration not stated)	WNV protease inh -4.8
O=C(O)CCCC(=O)Nc1ccccc1C(=O)O	C1s block 49 (no result: mHtt clearance)
CCOC(=O)CSc1nc(N)cc(=O)[nH]1	none (no result: mHtt clearance)
CCOC(=O)CSc1nc(C)cc(=O)[nH]1	mHtt clearance 71
Cc1cc(NC(=O)CSc2nc(CCC3CCCC3)nc3ccccc23)no1	mHtt clearance 84
CCCCCn1c(=NC(C)=O)c(C#N)cc2c(=O)n3cccc(C)c3nc21	none (no result: mHtt clearance)
Cc1ccc(NC(=O)c2ccc(S(=O)(=O)NCC3CCCO3)cc2)cc1 (configuration not stated)	FXIIa mix inh 22
O=C(Nc1nnc(-c2ccco2)s1)c1ccccc1	none (no result: mHtt clearance)
C=CCN=C(CC)C1=C(O)CCCC1=O	none
COc1cc(SC)ccc1C(=O)Nc1ccon1	mHtt clearance 73
COc1cc(SC)ccc1C(=O)Nc1ccc(S(=O)(=O)N2CCCC2)cc1	none (no result: mHtt clearance)
Cc1cc(C)cc(N2CCCn3c2nc2c3c(=O)n(CCN3CCOCC3)c(=O)n2C)c1	FXIa mix inh 23
O=C(Nc1nc2ccc(F)cc2s1)C1CCCO1 (configuration not stated)	none (no result: FXIa mix inh, WNV protease inh, C1s block, Cathepsin G inh, FXIIa mix inh)
CC1CCN(C(=O)CSc2ccc3nnc(-c4ccc(F)cc4)n3n2)CC1	none (no result: mHtt clearance)
O=C(C1CCC(CNS(=O)(=O)c2cccs2)CC1)N1CCCCC1 (configuration not stated)	none (no result: mHtt clearance)
Cn1c(=O)c2c(ncn2CCO)n(C)c1=O	none (no result: mHtt clearance)
CCc1nc2c(sc3nc(N4CCOCC4)c4c(c32)CC(C)(C)OC4)c(=O)o1	none (no result: FXIa mix inh, mHtt clearance, C1s block, Cathepsin G inh, FXIIa mix inh)
O=C(C1CCC(CNS(=O)(=O)c2cccc3cccnc23)CC1)N1CCCC1 (configuration not stated)	mHtt clearance inconclusive, FXIIa mix inh 22
Cc1ccccc1NC(=O)CSc1nc(N)c(C#N)c(-c2cccs2)c1C#N	none
COCC(C)NC(=O)c1noc2c1CCc1cc(OC)ccc1-2 (configuration not stated)	Cathepsin G inh 39 (no result: mHtt clearance)
O=C(CSc1nnnn1-c1ccc2c(c1)OCCO2)Nc1nc2c(s1)CCCC2	mHtt clearance 77
COc1cccc(-c2cc(C(=O)NCCN3CCOCC3)no2)c1	none
COc1ccc(-c2nnc3ccc(SCC(=O)N4CCN(c5ccccc5)CC4)nn23)cc1OC	none (no result: mHtt clearance)
CC(C)CCn1cnc2c1c(=O)n(C)c(=O)n2C	mHtt clearance 73 (no result: FXIa mix inh, C1s block, Cathepsin G inh, FXIIa mix inh)
CC1Cc2cc(C3(O)C(=O)c4ccccc4C3=O)ccc2N1 (configuration not stated)	none
Nc1nc(-c2ccco2)nn1C(=O)c1ccccc1	none (no result: FXIa mix inh, WNV protease inh, C1s block, Cathepsin G inh, FXIIa mix inh)
CC(C)CN(CC(C)C)S(=O)(=O)N1CCC(C(=O)NCc2ccc(F)cc2)CC1	C1s block 24
COc1ccc(Cc2nnc(NC(=O)c3ccco3)s2)cc1	none (no result: FXIa mix inh, WNV protease inh, C1s block, Cathepsin G inh, FXIIa mix inh)
Cc1nnc(SCC(N)=O)n1CCc1ccccc1	mHtt clearance 71 (no result: FXIa mix inh, WNV protease inh, C1s block, Cathepsin G inh, FXIIa mix inh)
Cc1cccc(N2CCN(C(=O)C3CCCCC3)CC2)c1C	none
COc1ccc(NC(=O)c2cnc3ccccn3c2=O)cc1OC	none (no result: mHtt clearance)
Cc1ccc(CNC(=O)CSc2nc3ccccc3c3nc(C)nn23)cc1	none (no result: FXIa mix inh, WNV protease inh, C1s block, Cathepsin G inh, FXIIa mix inh)
O=C(CSc1nnc(-c2cccs2)n1-c1ccccc1)NCc1ccc2c(c1)OCO2	mHtt clearance 73
c1ccn(-c2ccc(N3CCOCC3)cc2)c1	none (no result: FXIa mix inh, WNV protease inh, C1s block, Cathepsin G inh, FXIIa mix inh)
CCCn1c(=O)c(C(=O)Nc2nnc(C)s2)c(O)c2ccccc21	none (no result: mHtt clearance)
COC(=O)CSc1nc2nc(C)cc(C)n2n1	none
Nc1nc2ccc(N3CCOCC3)cc2s1	none (no result: mHtt clearance)
CCCCCCc1nc2ccccc2c(=O)n1NC(=O)c1c(O)c2cccc3c2n(c1=O)CC3	none (no result: FXIa mix inh, WNV protease inh, C1s block, Cathepsin G inh, FXIIa mix inh)
O=C(CCn1c(=O)oc2ccccc21)N(Cc1ccccc1)c1ccccn1	mHtt clearance 73 (no result: FXIa mix inh, C1s block, Cathepsin G inh, FXIIa mix inh)
COc1ccc(C(=O)n2nc(-c3ccccc3)nc2N)cc1OC	Cathepsin G inh 44
CCOC(=O)Cn1cnc2sc3c(c2c1=O)CCC3	FXIIa mix inh 57
Cc1c(NC(=O)C2CCCN2S(=O)(=O)c2ccccc2)c(=O)n(-c2ccccc2)n1C (configuration not stated)	none
COc1ccc(CCNC(=O)CSc2nc(N)c(C#N)c(-c3cccs3)c2C#N)cc1OC	mHtt clearance 72
CSc1ccc(S(=O)(=O)Nc2ccc(F)cc2)cc1	none
O=C(Oc1ccc(Cl)cc1N1C(=O)CCC1=O)c1ccco1	C1s block 26
Cc1ccc(N2CCCn3c2nc2c3c(=O)n(CCN3CCOCC3)c(=O)n2C)cc1	none (no result: mHtt clearance)
